Screening results from PubChem.
ELG1 DNA repair: qHTS screen for small molecules that inhibit ELG1-dependent DNA repair in human embryonic kidney (HEK293T) cells expressing luciferase-tagged ELG1; HEK293T ELG1-luciferase reporter, luminescence, 16 h; DNA damage induced by 5-fluorouridine; Potency, µM (series often up to 46.1 µM), without a hit: at the top dose activity change, negative = inhibition, actives largely listed as inhibitors; hit rate 2.3% among 330,000; AID 504467, 2011; further: potency means the concentration at half of the fitted maximal effect; nearly all actives have a fitted effect of over 55% in size
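HEK293T cells expressing luciferase-tagged ELG1 (2,000/well) received 5-Fluorouridine plus compound or DMSO for 16 hr at 37 °C. Luciferase was read by ONE-Glo luminescence after 30 min at room temperature.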
Sfp inh: qHTS Assay for Inhibitors of Bacillus subtilis Sfp phosphopantetheinyl transferase (PPTase); 4'-phosphopantetheinyl transferase ffp (Bacillus subtilis), Q9F4F7; Biochemical Sfp PPTase activity, qHTS; Potency, µM, inactives show largest response in the series, negative = inhibition, actives largely listed as inhibitors; hit rate 3.5% among 310,000; AID 1490, 2009;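 further: the enzyme is Sfp with the accession as filed and its product quenches rhodamine fluorescence; potency means the concentration at half of the fitted maximal effect; 0% = enzyme reaction without inhibitor and -100% = no enzyme wells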
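Sfp 15 nM + cpd, 15 min RT; start w/ rhodamine-CoA 5 uM, BHQ-2-YbbR 12.5 uM (final); 50 mM Hepes pH 7.6, 10 mM MgCl2, 0.01% NP-40, 0.01% BSA; read 525/598 nm at 0 and 30 min.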
Giardia kill: Small Molecules that selectively kill Giardia lamblia: qHTS. hit rate 0.15% among 340,000. activity change, % at 7.66 µM, hits read low. AID 540267, 2011. Giardia lamblia trophozoite viability; in the data active means activity change below about -80%; inconclusive means between about -30% and that limit;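 further: parasites exposed to compound for two days anaerobically before the ATP read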
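Giardia lamblia trophozoites (100 cells/well) were incubated with compounds for 48 h at 37 deg C under anaerobic conditions. Viability was read as ATP content by one-step luminescence after 15-30 min at room temperature.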
Coupling enz: qHTS Assay for Inhibitors of Fructose-1,6-bisphosphate Aldolase from Giardia Lamblia: Coupling assay counterscreen | coupling enzyme system counterscreen, AmpLite Red fluorescence | activity change, negative = inhibition, % at 58.2 µM, hits read low | hit rate 0.67% among 290,000 | AID 2472, 2010; in the data active means activity change below about -30%
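Compounds tested against the coupling enzymes alone at 57.5 uM final; readout was AmpLite Red fluorescence (525/598 nm) after 20 min at RT.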
An asterisk follows results filed as active; u = inconclusive; x = no result shown. This is a sample that favours compounds with a hit; in the whole collection about 5.5% have one here. Unless noted, the call rests on the fitted dose curve; in most records, active means well fitted curve in the direction sought with a large enough effect; inconclusive means small, poorly fitted or top-dose-only effect, or another doubt; inactive means no such curve, though single readings can be large; an effect the other way counts as inactive or inconclusive. Unless noted, on the % scale 0 is the no-effect control and ±100 the full control effect.

SMILES | ELG1 DNA repair | Sfp inh | Giardia kill | Coupling enz
Cc1ccc(S(=O)(=O)N2CCN(C(=O)Cn3c(=O)oc4ccccc43)CC2)c(C)c1 | -6% | x | -15 | x
N#Cc1c(NC(=O)C2CC(c3ccccc3Cl)=NO2)sc2c1CCC2 (stereo not given) | -1% | 12% | 19 | 1
COc1ccc(N2C(=O)c3ccccc3NC2c2ccc(OC)c(COc3ccc(NC(C)=O)cc3)c2)cc1 (stereo not given) | x | x | -13 | x
CC(=O)Oc1ccccc1C(=O)C=Cc1cccc([N+](=O)[O-])c1 | x | x | -12 | x
CNC(=O)c1ccc(-c2sc3nc(N4CCOCC4)c4c(c3c2N)CCCC4)o1 | u | -28% | 6 | 2
c1cc2[nH]snc2c2nc(C3CC3)nc12 | 5.8µM* | -2% | -15 | -19
CN(C)/C=N/c1sc2c(c1C#N)CCCC2 | u | 45µM* | 31 | -11
O=C(O)c1ccccc1-c1c2cc(Br)c(=O)c(Br)c-2oc2c(Br)c(O)c(Br)cc12 | x | 79µM* | x | 18
COC/C=C/C1=CC2=CC(=O)C(C)(OC(=O)c3cnc4ccccc4n3)C(=O)C2=CN1c1ccccc1 (stereo not given) | u | 15% | -15 | 0
CCOc1ccc(CC(=O)NNC(=S)NC2CCCCC2)cc1OCC | -11% | 28% | 19 | 2
Cn1ncc(Cl)c1C(=O)Nc1cccc(Cl)c1 | 9% | 20µM* | 1 | -5
N#Cc1cccc(S(=O)(=O)N2CCN(c3ccnc4cc(Cl)ccc34)CC2)c1 | u | -5% | 5 | x
CN(C)c1ccc(/C=N/NC(=O)c2ccccc2)cc1 | u | 19% | -9 | 1
O=C(NCCCN1CCCCC1)C1CCN(S(=O)(=O)N2CCC3(CC2)OCCO3)CC1 | 3% | 5% | u | 4
COc1ccc(S(=O)(=O)Nc2cccc3ccccc23)cc1 | x | x | 12 | x
Cc1ccc(Nc2cc(C)nc(N3CCOCC3)n2)cc1 | u | -3% | -4 | -8
CCOc1ccc(Nc2nc(Cc3nnc(SCC(=O)NCC4CCCO4)n3C)cs2)cc1 (stereo not given) | -7% | 28µM* | 1 | 0
Cc1ccc2nc(N3C(=O)C(O)=C(C(=O)c4cc5ccccc5o4)C3c3cccs3)sc2c1 (stereo not given) | u | 40µM* | -4 | -1
CSc1ccc(C2C(C#N)=C(N)Oc3c2ccc(=O)c2c(C)oc(C)c32)cc1 (stereo not given) | -18% | 56µM* | 4 | -36*
CCCCCCCCCCCC(CC1OC(=O)C1CCCCCC)OC(=O)C(CC(C)C)NC=O (stereo not given) | x | 18% | x | -4
CCC1C/C(=C\c2cc(OC)c(OC)cc2OC)C(=O)/C(=C/c2cc(OC)c(OC)cc2OC)C1 (stereo not given) | 6.5µM* | 56µM* | 11 | 2
CCOc1cc(N2CCOCC2)c(OCC)cc1NC(=O)CSc1ncn[nH]1 | 1% | -64% | 0 | -36*
COc1cccc(C(C[N+](=O)[O-])c2c(C)[nH]n(-c3ccccc3)c2=O)c1 (stereo not given) | u | 28µM* | 2 | -44*
COc1ccc(CC(=O)Nc2ccc(C)c(S(=O)(=O)N3CCCCCC3)c2)cc1 | u | x | -3 | x
COc1ccc(O[C@H]2C=C[C@@H](c3ccccc3)O[C@@H]2COC(=O)CC/C(C)=N/O[C@H](C)c2cn([C@@H]3COC[C@H]3O)nn2)cc1 | 26µM* | 9% | x | -4
SMILES | ELG1 DNA repair | Sfp inh | Giardia kill | Coupling enz
Oc1ccccc1C1Nc2cccc3cccc(c23)N1 | 18% | 22µM* | -24 | -34*
NNc1nc(NCc2ccccc2)nc(N2CCOCC2)n1 | u | 10% | 8 | 1
O=C(Nc1ccc2nc(-c3cccs3)c(-c3cccs3)nc2c1)N1CCOCC1 | 5.2µM* | 7% | -11 | -29
COc1ccc(NC(=S)N2CCN(c3ncccn3)CC2)c(OC)c1 | 3% | 50µM* | 10 | -1
Cc1ccc(Nc2nnns2)cc1 | 4% | 6.3µM* | -16 | 5
CCOC(=O)C1=C(C)N=c2s/c(=C\c3cccc(OCC(=O)O)c3)c(=O)n2C1c1ccccc1OC (stereo not given) | -4% | 79µM* | -6 | 11
Nc1ccc2cc3ccc(N)cc3nc2c1 | x | -24% | x | x
CC(C)c1ccc(C2C3=C(CC(c4ccco4)CC3=O)Nc3nc(C(F)(F)F)nn32)cc1 (stereo not given) | x | x | 1 | x
CCCCn1c(=O)[nH]c(=O)c2c1nc(-c1ccc(-c3ccccc3Br)o1)n2CC | -16% | 14µM* | 27 | 0
CC(CN1CCOCC1)OC(=O)c1ccccc1Cl (stereo not given) | 6% | 4% | -1 | 0
